Screens from PubChem.
ClpP mod: qHTS Assay for Activators of ClpP | purified B. subtilis ClpP, FRET peptide cleavage, 20 min | Potency, µM (highest dose often 57.5 µM), for inactives: at the highest dose activity change, negative = active | hit rate 1.9% among 340,000 | ATP-dependent Clp protease proteolytic subunit (Bacillus subtilis (strain 168)), P80244 | AID 651965, 2013; active means well fitted falling curve with a large enough effect; inconclusive means small, poorly fitted or top-dose-only effect; inactive means no such curve, though single readings can be large or run the other way; further: potency means the concentration at half of the fitted maximal effect; the source files actives as falling curves though it sought activators and does not explain the sign; nearly all actives have a fitted effect of over 65% in size
Target sequence (P80244 whole entry, looked up): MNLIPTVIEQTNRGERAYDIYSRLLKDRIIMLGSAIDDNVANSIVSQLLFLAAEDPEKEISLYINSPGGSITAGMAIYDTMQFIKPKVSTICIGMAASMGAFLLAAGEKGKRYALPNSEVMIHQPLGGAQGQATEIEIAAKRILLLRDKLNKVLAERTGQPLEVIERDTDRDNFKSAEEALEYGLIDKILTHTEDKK
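Buffer: 100 mM Tris/HCl pH8, 100 mM KCl, 0.05% low protease BSA, 2.5% glycerol, 0.01% Tween-20. ClpP 10 microg/mL final; 20 min RT; delta FRET normalized to ADEP and DMSO controls.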
B2AR arrestin: recruits beta-arrestin to the human beta2-adrenergic receptor. P07550. beta-arrestin recruitment to beta2AR, cell-based reporter. Potency, µM (top dose mostly 46.1 µM), without a hit: at the top dose activation, hits mostly activators. hit rate 0.02% among 330,000;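 further: potency means the concentration at half of the fitted maximal effect; 0% = DMSO controls and full agonism = EC100 isoproterenol or metaproterenol; nearly all actives have a fitted effect of over 65% in size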
Target sequence (P07550 whole entry, looked up): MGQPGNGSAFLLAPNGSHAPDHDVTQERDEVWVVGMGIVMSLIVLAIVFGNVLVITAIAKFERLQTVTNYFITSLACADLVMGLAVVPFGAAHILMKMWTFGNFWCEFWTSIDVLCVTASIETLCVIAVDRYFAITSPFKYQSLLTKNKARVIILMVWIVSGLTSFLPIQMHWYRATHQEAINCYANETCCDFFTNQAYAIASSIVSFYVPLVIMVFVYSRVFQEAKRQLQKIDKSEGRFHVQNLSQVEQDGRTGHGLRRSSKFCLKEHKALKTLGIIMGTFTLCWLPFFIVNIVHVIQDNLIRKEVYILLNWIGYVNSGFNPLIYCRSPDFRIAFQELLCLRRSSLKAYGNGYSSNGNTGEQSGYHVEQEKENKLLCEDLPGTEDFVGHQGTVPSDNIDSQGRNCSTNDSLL
Mito fusion yeast: mitochondrial division inhibition or fusion activation; S. cerevisiae fusion-defective mutant growth rescue, CellTiterGlo 48 h; Potency, µM (series often up to 46.1 µM), without a hit: top-dose growth rescue (activation), usual class: activators; hit rate 0.23% among 320,000; further: potency means the concentration at half of the fitted maximal effect; % of control where 0% means no effect; nearly all actives have a fitted effect of over 45% in size
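Yeast fusion mutant, YPEG (non-fermentable carbon), compound, 48 h at 37C non-permissive; CellTiterGlo added, 10 min RT, luminescence read. Rescued growth = division inhibition.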
Giardia kill: kills Giardia lamblia; Giardia lamblia trophozoite viability; hit rate 0.15% among 340,000; activity change, % at 7.66 µM, hits read low; in the data active means activity change below about -80%; inconclusive means between about -30% and that limit;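 further: parasites exposed to compound for two days anaerobically before the ATP read; on the % scale 0 is the no-effect control and ±100 the full control effect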
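Trophozoites 100 cells/well + cpd; 48 hrs, 37 deg C, anaerobic. ATPLite 1-Step added, 15-30 min RT, luminescence read (ATP-based viability).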
uPA surface inh: blocks generation of uPA at the cell surface; cell surface uPA generation assay, qHTS; Potency, µM (titrated, usually from 38.3 µM), for inactives: at the top dose activity change, negative = inhibition, usual class: inhibitors; hit rate 0.31% among 330,000; AID 540303; active means well fitted inhibition curve with a large enough effect; inconclusive means small, poorly fitted or top-dose-only effect; inactive means no such curve, though single readings can be large or run the other way; tested in mouse RAW 264.7 cells; further: potency means the concentration at half of the fitted maximal effect; on the % scale 0 is the no-effect control and ±100 the full control effect; nearly all actives have a fitted effect of over 55% in size
p53 reactivation: re-activators of mutant p53; H1299 p53-A138V BP100-luciferase reporter, luminescence, 24 h; Potency, µM (series often up to 92.2 µM), for the others: at the highest dose activity change, positive = activation, hits mostly activators; hit rate 0.063% among 320,000; AID 504706; further: potency means the concentration at half of the fitted maximal effect; % of control where 0% means no effect; nearly all actives have a fitted effect of over 45% in size
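H1299 (p53-null), stable ts p53-A138V + BP100-Luc; 1000 cells/well, Opti-MEM/10% FBS; cpd 4 pt, 1:5; 24 h, 37 deg C, 5% CO2; detection reagent 10 min RT; luminescence.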
Numbers without * were called inactive. Only some compounds are listed: those with a hit (about 2.1% of all), similar ones and a draw of the others. Unless noted, the call rests on the fitted dose curve; in most records, active means well fitted curve in the direction sought with a large enough effect; inconclusive means small, poorly fitted or top-dose-only effect, or another doubt; inactive means no such curve, though single readings can be large; an effect the other way counts as inactive or inconclusive.

Screening COc1cc(C2Nc3ccccc3C(=O)N2c2ccccc2OC)ccc1O (configuration not stated) returned ClpP mod 32µM*, B2AR arrestin 0%, Mito fusion yeast -2%, Giardia kill -17, uPA surface inh 1% and p53 reactivation 1%.
`CC12CCC(=O)N1C(C(=O)Nc1cccc(S(=O)(=O)N3CCCCCC3)c1)CS2` (configuration not stated) gave ClpP mod 28µM*, B2AR arrestin 0%, Mito fusion yeast 7%, Giardia kill 2, uPA surface inh -1% and p53 reactivation -7%.
Screening CCCNC(=S)N1CCN(C)CC1 returned ClpP mod 7.1µM*, B2AR arrestin -1%, Mito fusion yeast -1%, Giardia kill 5, uPA surface inh 2% and p53 reactivation -4%.
For N#Cc1nc(-c2ccccc2)cc(-c2ccccc2)n1 the results were ClpP mod -12%.
For Cc1nc2c(-c3ccc(Cl)cc3)cnn2c(N)c1-c1ccc(F)cc1 the results were ClpP mod 4%, B2AR arrestin 0%, Mito fusion yeast -14%, Giardia kill inconclusive, uPA surface inh -16% and p53 reactivation inconclusive.
CN(C)c1ccc(/C=N/NC(=S)NCc2ccccc2)cc1 was read as ClpP mod 18µM*, B2AR arrestin 5%, Mito fusion yeast -4%, Giardia kill 8, uPA surface inh 11% and p53 reactivation 20%.
For Cc1sc(-c2cc3ccccc3oc2=O)nc1-c1ccc(Cl)cc1 the results were ClpP mod 32µM*.
For Cc1cccc(N2CCN(C(=O)CN3C(=O)COc4ccc(S(=O)(=O)N5CCCCCC5)cc43)CC2)c1C the results were ClpP mod -3%.
`Clc1ccc(OCc2nc(-c3ccccn3)no2)c(Br)c1` gave ClpP mod 1%, B2AR arrestin 0%, Mito fusion yeast 8%, Giardia kill 2 and uPA surface inh 3.5µM*.
Cc1cccnc1NC(=O)Nc1cccc2ccccc12 was read as ClpP mod 25µM*, B2AR arrestin 0%, Mito fusion yeast -1%, Giardia kill -12, uPA surface inh -6% and p53 reactivation 6%.
`COc1ccc(NC(=O)C2(c3ccc(NC(=O)c4ccc(OC)cc4)cc3)CCCC2)cc1` gave ClpP mod 28µM*, B2AR arrestin 0%, Mito fusion yeast -3%, Giardia kill 4, uPA surface inh 6% and p53 reactivation -7%.
For COC(=O)COc1cc(OCC(=O)OC)c2c(C)c(Cl)c(=O)oc2c1 the results were ClpP mod 14µM*, B2AR arrestin 0%, Mito fusion yeast 3%, Giardia kill -15, uPA surface inh -1% and p53 reactivation 7%.
Screening COc1ccc(-c2cc(C(=O)Oc3ccc([N+](=O)[O-])cc3)c3ccccc3n2)cc1 returned ClpP mod 28µM*, B2AR arrestin 0%, Mito fusion yeast 3%, Giardia kill -12, uPA surface inh -10% and p53 reactivation 9%.
O=C(CN(c1ccc2c(c1)OCCO2)S(=O)(=O)c1ccccc1)N1CCN(Cc2ccccc2)CC1 was read as ClpP mod 32µM*, B2AR arrestin 3%, Mito fusion yeast -4%, Giardia kill -8 and p53 reactivation -1%.
`CCCc1cc(=O)[nH]c(SCC(=O)c2cc(C)n(C3CC3)c2C)n1` gave ClpP mod 18µM*, B2AR arrestin -1%, Mito fusion yeast 3%, Giardia kill 10, uPA surface inh 9% and p53 reactivation -13%.
For COCCCNc1nc(NCc2ccc(C)cc2)c2cnn(C)c2n1 the results were ClpP mod -16%.
`CCOC(=O)C1=C[C@@H](C(=O)OCC)[C@@H]2C3=C(C(=O)C2(C)C)[C@H](c2ccccc2)[C@@H]2C(=O)N(c4ccccc4)C(=O)[C@@H]2[C@@H]3C1` gave Giardia kill 19.
Screening COc1ccccc1NC(=O)CCCNC(=O)Cn1cnc2sc(C)c(C)c2c1=O returned ClpP mod 28µM*, B2AR arrestin -2%, Mito fusion yeast 1%, Giardia kill 4, uPA surface inh 2% and p53 reactivation 0%.
Screening CCN(CC)C(=O)c1c(NC(=O)c2ccccc2F)sc2c1CCC(C(C)(C)C)C2 (configuration not stated) returned ClpP mod -12%.
CCCCc1c(C)nc2c(OC)cccc2c1SCCC(=O)O was read as ClpP mod 32µM*, B2AR arrestin -1%, Mito fusion yeast -2%, Giardia kill 9, uPA surface inh -6% and p53 reactivation -11%.
For C=CCn1c(-c2ccc(OC)cc2)nc2ccccc21 the results were ClpP mod inconclusive, B2AR arrestin 0%, Mito fusion yeast -6%, Giardia kill -24, uPA surface inh -7% and p53 reactivation 16%.
For CCN=C1S/C(=C\c2cc(OCC)c(O)cc2Br)C(=O)N1CC the results were ClpP mod 2%, B2AR arrestin 3%, Mito fusion yeast 7.1µM*, Giardia kill -4, uPA surface inh -3% and p53 reactivation -5%.
Screening CC1CC(C)(C)CC2(C1)NC(=S)N(c1ccccc1)N2 (configuration not stated) returned ClpP mod 16µM*, B2AR arrestin 0%, Mito fusion yeast 0%, Giardia kill -14, uPA surface inh 5% and p53 reactivation 5%.
Screening COc1ccc(-c2noc(CSc3nnc(-c4ccc(Cl)cc4)n3C)n2)cc1OC returned ClpP mod -2%.
For CCCNC(=O)c1cn(CC)c2cc(N3CCN(C(=O)c4ccco4)CC3)c(F)cc2c1=O the results were ClpP mod 4%, B2AR arrestin 0%, Mito fusion yeast 0%, Giardia kill 33, uPA surface inh 6% and p53 reactivation -5%.
O=S(=O)(O)Sc1ccccc1 was read as ClpP mod -2%.
CN(Cc1ccccc1)c1nc2c(S(=O)(=O)c3ccccc3)nnn2c2ccsc12 was read as ClpP mod -1%.
For COc1ccc(C2CC(c3ccccc3)=NN2C(=O)COC(=O)c2cccnc2)cc1 (configuration not stated) the results were ClpP mod 1%, B2AR arrestin 0%, Mito fusion yeast 19%, Giardia kill 9, uPA surface inh 3% and p53 reactivation -2%.
Screening CO[C@@H]1CN(C)C(=O)c2ccc(NS(=O)(=O)c3c(C)noc3C)cc2OC[C@@H](C)NC[C@@H]1C returned ClpP mod 1%.
COc1ccc(-c2cc(C(=O)Nc3ccc(C)c(C)c3)no2)cc1 was read as ClpP mod 4%, B2AR arrestin 0%, Mito fusion yeast -20%, Giardia kill 10, uPA surface inh -13% and p53 reactivation -2%.
`CCn1c(SCC(=O)Nc2cccc(Cl)c2)nnc1-c1nonc1NC(C)=O` gave ClpP mod -20%.
